PubChem BioAssay (Tox21)
Records with an inconclusive call do not appear. Calls of active or inactive are those of the source. Calls follow the shape of the dose curve; as a rule, active = well fitted curve in the direction sought with a large enough effect in the repeat runs; inconclusive = weak or mixed curves; inactive = no such curve, though single readings can be large; an effect the other way counts as inactive or inconclusive.

How the values were obtained:
[1] = A CellTox Green Cytotoxicity Assay to monitor cytotoxicity in HEK293 cells - 40 hour (AID 1224871); also: nearly all actives have a fitted effect of over 45% in size
How it was run: (§1)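 Seeding of HEK293 cells together with cytotoxicity dye preceded a 5 h incubation at 37 C/5% CO2. Test compounds in DMSO were then added and fluorescence monitored across 40 h.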

[2] = qHTS RealTime-Glo MT Cell Viability Assay in HEK293 cells - 16 hour (AID 1224872); also: top concentration of the series differs between compounds; nearly all actives have a fitted effect of over 50% in size
How it was run: (§2)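 Luminescence generated by NanoLuc from substrate produced by living HEK293 cells served as the viability signal. Each value reflects the reading at its stated time point during continuous 40 h compound exposure at 37 C.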

[3] = qHTS RealTime-Glo MT Cell Viability Assay in HepG2 cells - 8 hour (AID 1224873); also: nearly all actives have a fitted effect of over 55% in size
How it was run: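 Real-time viability: cells seeded at 600 per well together with NanoLuc and cell-permeant prosubstrate, compounds added after 5 h incubation. Luminescence tracked at 0, 8, 16, 24, 32 and 40 h of exposure.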

[4] = qHTS RealTime-Glo MT Cell Viability Assay in HEK293 cells - 40 hour (AID 1224874); settings: RealTime-Glo luminescence; max response: active compounds read low; also: nearly all actives have a fitted effect of over 50% in size
How it was run: (§3)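 Tox21 screen in HEK293 using RealTime-Glo MT chemistry, with cells and reagent co-dispensed. Luminescence proportional to viable cell number was captured at intervals during 40 h compound exposure at 37 C.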

[5] = A CellTox Green Cytotoxicity Assay to monitor cytotoxicity in HEK293 cells - 24 hour (AID 1224875); also: series mostly up to about 77 µM; nearly all actives have a fitted effect of over 45% in size
How it was run: as §1

[6] = A CellTox Green Cytotoxicity Assay to monitor cytotoxicity in HepG2 cells - 16 hour (AID 1224876); also: nearly all actives have a fitted effect of over 45% in size
How it was run: (§4)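 Nonlytic assay: viable cells exclude the dye, so fluorescence scales with cell death. HepG2 at 600 cells/well, compounds added after 5 h, signal read across 40 h.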

[7] = qHTS RealTime-Glo MT Cell Viability Assay in HepG2 cells - 32 hour (AID 1224877); also: nearly all actives have a fitted effect of over 55% in size
How it was run: (§5)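 Tox21 10K library screened in qHTS format on HepG2 cells carrying RealTime-Glo reagents. Compounds were added after a 5 h preincubation, and the luminescent signal from continuous culture was measured repeatedly during 40 h treatment.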

[8] = A CellTox Green Cytotoxicity Assay to monitor cytotoxicity in HepG2 cells - 24 hour (AID 1224878); also: nearly all actives have a fitted effect of over 45% in size
How it was run: as §4

[9] = A CellTox Green Cytotoxicity Assay to monitor cytotoxicity in HepG2 cells - 40 hour (AID 1224879); also: nearly all actives have a fitted effect of over 40% in size
How it was run: as §4

[10] = A CellTox Green Cytotoxicity Assay to monitor cytotoxicity in HepG2 cells - 0 hour (AID 1224882); also: nearly all actives have a fitted effect of over 35% in size
How it was run: as §4

[11] = A CellTox Green Cytotoxicity Assay to monitor cytotoxicity in HepG2 cells - 32 hour (AID 1224883); also: nearly all actives have a fitted effect of over 50% in size
How it was run: as §4

[12] = A CellTox Green Cytotoxicity Assay to monitor cytotoxicity in HEK293 cells - 8 hour (AID 1224884); also: nearly all actives have a fitted effect of over 35% in size
How it was run: as §1

[13] = qHTS RealTime-Glo MT Cell Viability Assay in HepG2 cells - 16 hour (AID 1224885); also: nearly all actives have a fitted effect of over 50% in size
How it was run: as §5

[14] = qHTS RealTime-Glo MT Cell Viability Assay in HEK293 cells - 24 hour (AID 1224886)
How it was run: as §2

[15] = qHTS RealTime-Glo MT Cell Viability Assay in HEK293 cells - 8 hour (AID 1224887)
How it was run: as §3

[16] = A CellTox Green Cytotoxicity Assay to monitor cytotoxicity in HEK293 cells - 16 hour (AID 1224888); also: nearly all actives have a fitted effect of over 35% in size
How it was run: as §1

[17] = qHTS RealTime-Glo MT Cell Viability Assay in HepG2 cells - 0 hour (AID 1224889); also: nearly all actives have a fitted effect of over 50% in size
How it was run: as §5

[18] = A CellTox Green Cytotoxicity Assay to monitor cytotoxicity in HepG2 cells - 8 hour (AID 1224890); also: nearly all actives have a fitted effect of over 45% in size
How it was run: as §4

[19] = A CellTox Green Cytotoxicity Assay to monitor cytotoxicity in HEK293 cells - 32 hour (AID 1224881); also: nearly all actives have a fitted effect of over 40% in size
How it was run: as §1

[20] = qHTS RealTime-Glo MT Cell Viability Assay in HEK293 cells - 0 hour (AID 1224880)
How it was run: as §3
% is scaled to controls: 0 for no effect and ±100 for the full control effect.

CCCCOC(=O)c1ccccc1C(=O)O
inactive: Potency [1] | Potency [2] | Potency [3] | max response [4] 1.78% | Potency [5] | Potency [6] | Potency [7] | Potency [8] | Potency [9] | outcome [10] | Potency [11] | Potency [12] | Potency [13] | Potency [14] | Potency [15] | Potency [16] | Potency [17] | Potency [18]

CC1CN1P(=O)(N1CC1C)N1CC1C (centres undefined)
inactive: Potency [1] | Potency [2] | Potency [3] | max response [4] 6.96% | Potency [5] | Potency [6] | Potency [7] | Potency [8] | Potency [9] | outcome [10] | Potency [11] | Potency [12] | Potency [14] | Potency [15] | Potency [16] | Potency [17] | Potency [18]

OCCSCSCCO
inactive: Potency [1] | Potency [2] | Potency [3] | max response [4] 10.4% | Potency [5] | Potency [6] | Potency [7] | Potency [8] | Potency [9] | Potency [19] | outcome [10] | Potency [11] | Potency [12] | Potency [13] | Potency [15] | Potency [16] | Potency [17] | Potency [18]

COP(N)(=S)Oc1ccccc1C(=O)OC(C)C (centres undefined)
inactive: Potency [1] | Potency [2] | Potency [3] | max response [4] -8.89% | Potency [5] | Potency [6] | Potency [7] | Potency [8] | Potency [9] | Potency [19] | outcome [10] | Potency [11] | Potency [12] | Potency [13] | Potency [14] | Potency [15] | Potency [16] | Potency [17] | Potency [18]

CCC(Cl)[N+](=O)[O-] (centres undefined)
inactive: Potency [1] | Potency [2] | Potency [3] | max response [4] 4.31% | Potency [5] | Potency [6] | Potency [7] | Potency [8] | Potency [9] | Potency [19] | outcome [10] | Potency [11] | Potency [12] | Potency [13] | Potency [14] | Potency [15] | Potency [16] | Potency [17] | Potency [18]

CNC(=O)N(C)c1nc2ccccc2s1
inactive: Potency [1] | Potency [2] | Potency [3] | max response [4] -18.7% | Potency [5] | Potency [6] | Potency [7] | Potency [8] | Potency [9] | Potency [19] | outcome [10] | Potency [11] | Potency [12] | Potency [13] | Potency [14] | Potency [15] | Potency [16] | Potency [17] | Potency [18]

CNC(=O)Oc1ccc(N(C)C)c(C)c1
inactive: Potency [1] | Potency [2] | Potency [3] | max response [4] -14.9% | Potency [5] | Potency [6] | Potency [7] | Potency [8] | Potency [9] | outcome [20] | outcome [10] | Potency [11] | Potency [12] | Potency [14] | Potency [15] | Potency [16] | Potency [17] | Potency [18]

OCCBr
inactive: Potency [1] | Potency [2] | Potency [3] | max response [4] 13.1% | Potency [5] | Potency [6] | Potency [7] | Potency [8] | Potency [9] | Potency [19] | outcome [10] | Potency [11] | Potency [12] | Potency [13] | Potency [15] | Potency [16] | Potency [17] | Potency [18]

O=[N+]([O-])c1cccc(O)c1
inactive: Potency [1] | Potency [2] | Potency [3] | max response [4] 4.13% | Potency [5] | Potency [6] | Potency [7] | Potency [8] | Potency [9] | Potency [19] | outcome [10] | Potency [11] | Potency [12] | Potency [13] | Potency [15] | Potency [16] | Potency [17] | Potency [18]

CC1=NNC(=O)N(/N=C/c2cccnc2)C1
inactive: Potency [1] | Potency [2] | Potency [3] | max response [4] 3.94% | Potency [5] | Potency [6] | Potency [7] | Potency [8] | Potency [9] | outcome [20] | outcome [10] | Potency [11] | Potency [12] | Potency [13] | Potency [14] | Potency [15] | Potency [16] | Potency [17] | Potency [18]

Cc1ncc(CNC(=O)N(CCCl)N=O)c(N)n1
inactive: Potency [1] | Potency [2] | Potency [3] | max response [4] 2.69% | Potency [5] | Potency [6] | Potency [7] | Potency [8] | Potency [9] | Potency [19] | outcome [10] | Potency [11] | Potency [12] | Potency [13] | Potency [14] | Potency [15] | Potency [16] | Potency [17] | Potency [18]

CNNC
inactive: Potency [1] | Potency [2] | Potency [3] | max response [4] -7.62% | Potency [5] | Potency [6] | Potency [7] | Potency [8] | Potency [9] | outcome [20] | outcome [10] | Potency [11] | Potency [12] | Potency [14] | Potency [15] | Potency [16] | Potency [17] | Potency [18]

NC(=S)C(N)=S
inactive: Potency [1] | Potency [2] | Potency [3] | max response [4] 4.8% | Potency [5] | Potency [6] | Potency [7] | Potency [8] | Potency [9] | outcome [20] | outcome [10] | Potency [11] | Potency [12] | Potency [13] | Potency [14] | Potency [15] | Potency [16] | Potency [17] | Potency [18]

CC(CC(C#N)(c1ccccc1)c1ccccc1)N(C)C (centres undefined)
inactive: Potency [1] | Potency [2] | Potency [3] | Potency [5] | Potency [6] | Potency [7] | Potency [8] | outcome [20] | Potency [19] | outcome [10] | Potency [12] | Potency [13] | Potency [15] | Potency [16] | Potency [17] | Potency [18]

CC1=C(C(=O)O)N2C(=O)[C@@H](N)[C@H]2SC1
inactive: cytotoxicity increase [1] -14.9% [at 15.8 µM] | activity change, negative = cytotoxicity [2] 1.93% [at 15.8 µM] | viability change, negative = cytotoxic [3] 1.32% [at 15.8 µM] | max response [4] 1.69% | cytotoxicity increase [6] -9.17% [at 15.8 µM] | activity change, negative = cytotoxic [7] 1.22% [at 15.8 µM] | cytotoxicity [8] -8.35% [at 15.8 µM] | cytotoxicity increase [9] -6.02% [at 15.8 µM] | activity change, negative = cytotoxicity [20] 1.57% [at 15.8 µM] | cytotoxicity increase [19] -10.4% [at 15.8 µM] | cytotoxicity [10] -6.07% [at 15.8 µM] | cytotoxicity increase [11] -8.31% [at 15.8 µM] | cytotoxicity increase [12] -10.6% [at 15.8 µM] | activity change, negative = cytotoxic [13] 0.0678% [at 15.8 µM] | activity change, negative = cytotoxicity [14] -0.764% [at 15.8 µM] | activity change, negative = cytotoxicity [15] -0.746% [at 15.8 µM] | activity change [16] -1.57% [at 15.8 µM, active compounds read high] | activity change, negative = cytotoxicity [17] -0.386% [at 15.8 µM] | cytotoxicity increase [18] -7.33% [at 15.8 µM]
